Mcl1-Noxa inh: Mcl-1/Noxa binding inhibitors, primary screen, biochemical, TR-FRET, 1536-well | 1.5% of 220,000 active | Induced myeloid leukemia cell differentiation protein Mcl-1 (Homo sapiens), Q07820 | inhibition, % at 21.7 µM | TR-FRET Mcl-1/Noxa peptide binding, 2 h | AID 1022, 2008;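 active means compounds that cut the protein-peptide binding signal by more than 50% relative to plate controls in a single-dose test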;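 further: His-tagged Mcl-1 with rhodamine Noxa BH3 peptide and terbium anti-His antibody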
Target sequence (Q07820 whole entry, looked up): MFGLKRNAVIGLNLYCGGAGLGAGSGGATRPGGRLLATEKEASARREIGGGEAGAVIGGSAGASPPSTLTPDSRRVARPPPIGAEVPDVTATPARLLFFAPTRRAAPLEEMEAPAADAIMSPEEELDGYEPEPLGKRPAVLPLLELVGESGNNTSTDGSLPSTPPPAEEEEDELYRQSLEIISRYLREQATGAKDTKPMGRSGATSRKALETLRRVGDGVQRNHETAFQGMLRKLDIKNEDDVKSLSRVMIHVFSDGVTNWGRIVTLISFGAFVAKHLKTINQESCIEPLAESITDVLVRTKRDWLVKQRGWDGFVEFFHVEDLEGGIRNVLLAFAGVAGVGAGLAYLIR
MCL1 BIM primary: inhibitors of MCL1 binding to BIM-BH3, primary screen, biochemical, fluorescence polarization; GST-MCL1 / FITC-Bim-BH3 fluorescence polarization; inhibition, % at 10.9 µM; 0.68% of 320,000 active;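 active means inhibition above the mean inhibition of all tested compounds plus 3 SD, set per campaign, cut at about 40% in these data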;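 further: higher means more loss of mP so more displacement of Bim peptide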
Mcl1 Bid PPI: Mcl-1/Bid binding inhibitors, primary screen, biochemical, TR-FRET, 1536-well. TR-FRET Mcl-1/Bid-Dy647 peptide binding. inhibition, % at 21.7 µM. 0.97% of 220,000 active;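 active means compounds that cut the binding signal by more than half at the single screening dose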;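 further: His-tagged Mcl-1 with europium anti-His antibody binding Bid BH3 peptide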
BCLXL inh: inhibitors of human Bcl-xL, primary screen, biochemical, fluorescence polarization, HTS. Bcl-2-like protein 1 (Homo sapiens), Q07817. GST-Bcl-xL / FITC-Bim BH3 peptide fluorescence polarization. inhibition, % at 10.9 µM. 0.7% of 320,000 active;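 active means inhibition above the mean of all tested compounds plus 3 SD, cutoff set per campaign, cut at about 30% in these data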;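 further: inhibitors lower millipolarization by displacing the labeled peptide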
Target sequence (Q07817 whole entry, looked up): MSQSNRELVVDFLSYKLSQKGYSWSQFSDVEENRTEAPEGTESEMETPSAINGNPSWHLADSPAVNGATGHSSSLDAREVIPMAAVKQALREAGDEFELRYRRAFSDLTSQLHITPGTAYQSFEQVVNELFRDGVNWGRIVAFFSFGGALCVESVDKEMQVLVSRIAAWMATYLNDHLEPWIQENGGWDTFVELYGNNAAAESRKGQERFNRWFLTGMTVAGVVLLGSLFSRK
GLD-1 RNA inh: GLD-1/TGE RNA complex disruptors, primary screen, biochemical, fluorescence polarization; purified GLD-1 + fluorescein TGE RNA; inhibition, % at 5.96 µM; 0.44% of 320,000 active; AID 2280, 2010;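 active means percent inhibition above a per-plate cutoff, the plate mean of test compounds plus 3 SD, cut at about 30% in these data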
Bim-Mcl-1: inhibitors of Bim peptide binding to Mcl-1, primary screen, biochemical, bead-based flow cytometry, multiplex; Induced myeloid leukemia cell differentiation protein Mcl-1 (Homo sapiens), Q07820; Bim peptide-Mcl-1 binding; inhibition, % at 10 µM; 0.1% of 190,000 active; AID 1009, 2008; in the data active means inhibition above about 40%
Hits are given with their value; n = inactive; x = no result given. Hits are enriched below; roughly 2.3% of the tested compounds scored in any of these assays.

SMILES	Mcl1-Noxa inh	MCL1 BIM primary	Mcl1 Bid PPI	BCLXL inh	GLD-1 RNA inh	Bim-Mcl-1
CCOC(=O)c1sc(N2C(=O)C(O)=C(C(=O)c3ccco3)C2c2ccc([N+](=O)[O-])cc2)nc1C (centres undefined)	x	n	x	n	n	x
O=c1cc(-c2ccc(O)cc2)oc2c1ccc1ccccc12	x	n	x	n	n	x
COc1cc(/C=N/NC(=O)c2ccncc2)ccc1OC(=O)c1cccc(Br)c1	x	n	x	n	n	x
O=C(NCCc1ccccc1F)C1CCCN1S(=O)(=O)c1ccc2ccccc2c1 (centres undefined)	n	n	n	40	n	n
CNc1ccc([N+](=O)[O-])cc1-c1nc2ccccc2[nH]c1=O	65	n	n	n	n	x
COc1ccc2c(c1)O/C(=C\c1ccco1)C2=O	n	n	n	n	n	x
COCCNC(=O)C(c1ccncc1)N(Cc1ccccc1)C(=O)Cn1nnc2ccccc21 (centres undefined)	n	n	n	n	n	n
COc1ccc(C(=O)NCc2ccc3c(c2)cc(C)n3C)cc1	n	n	n	n	n	n
CCc1ccc(-c2cc(C)no2)cc1S(=O)(=O)N1CCOc2ccc(C)cc21	x	n	x	n	n	x
CC1CC(C)CN(C(=O)c2ccc(S(=O)(=O)N3CCCC3)cc2)C1 (centres undefined)	x	n	x	n	n	x
Cc1ccc(S(=O)(=O)c2nc(-c3ccccc3Cl)oc2N(C)C)cc1	x	n	x	n	n	x
COc1ccc(N2C(=O)[C@@H]3[C@H](C2=O)[C@H]2c4ccccc4C=CN2[C@@H]3C(C)=O)cc1	n	n	n	34.0	n	n
COc1ccc(N2CCN(C(CNC(=O)C(=O)NCCCn3ccnc3)c3ccco3)CC2)cc1 (centres undefined)	n	n	n	n	n	n
NC(=O)c1nn(CC(=O)Nc2ccc3c(c2)OCO3)cc1[N+](=O)[O-]	74	n	n	n	n	n
COc1ccccc1CC(=O)Nc1ccc(S(=O)(=O)N2CC(C)CC(C)C2)cc1 (centres undefined)	x	n	x	n	n	x
COc1ccccc1CNC(=O)C(=O)NCC1OCCN1S(=O)(=O)c1ccc(Br)cc1 (centres undefined)	x	n	x	n	n	x
CCC(C)Sc1ccc([C@H]2N[C@@](Cc3ccccc3)(C(=O)OC)[C@H]3C(=O)N(C)C(=O)[C@@H]23)cc1 (some centres undefined)	x	n	x	n	n	x
Cc1cc(C)cc(N=Cc2[nH]c3ccc(Br)c(Cl)c3c2O)c1	52.1	n	n	n	n	n
NS(=O)(=O)c1ccc(NC(=S)NC(=O)/C=C/c2ccco2)cc1	89	n	n	n	n	n
CN(C)c1ccc(C(CNS(=O)(=O)c2ccc(F)cc2)c2c[nH]c3ccccc23)cc1 (centres undefined)	n	n	n	n	n	n
O=C(N=Nc1c(O)[nH]c2ccccc12)c1cc(-c2ccc(F)cc2)n[nH]1	52	n	n	n	n	n
CC(C)c1ccc(C(=O)NNC(=O)c2ccncc2)cc1	x	n	x	n	n	x
O=S(=O)(Nc1c(S(=O)(=O)c2ccccc2)c2nc3ccccc3nc2n1C1CCCCC1)c1ccccc1	55	n	57	n	n	n
CCOC(=O)[C@H]1[C@H]2COc3ccccc3[C@@H]2N2C(=O)CN(Cc3ccc(C)cc3)C(=O)[C@@]12C	x	x	x	x	91.4	x
CCOc1ccccc1NC(=O)/C=C/C(N)=O	98	n	n	n	n	n
SMILES	Mcl1-Noxa inh	MCL1 BIM primary	Mcl1 Bid PPI	BCLXL inh	GLD-1 RNA inh	Bim-Mcl-1
O=C(NCc1ccc(F)cc1)c1cccc2c1C(=O)c1ccc(N3CCC(Cc4ccccc4)CC3)cc1S2(=O)=O	x	x	x	x	167.6	x
Cc1cccc(/N=C/c2sc3ccccc3c2O)n1	82	n	n	n	n	x
O=C(/C=C/c1ccccc1)N(Cc1cccc(Cl)c1)C1CCS(=O)(=O)C1 (centres undefined)	n	n	n	n	n	x
O=C(N/N=C/C(Cl)=C/c1ccc([N+](=O)[O-])cc1)C(=O)Nc1ccccc1C(=O)O	56	n	n	n	n	x
Cc1ccc(C(=O)NN2CC(O)=C(c3nc(-c4cccc([N+](=O)[O-])c4)cs3)C2=N)cc1	56.4	n	n	n	n	n
Cc1cc(C)c(C)c(S(=O)(=O)NCc2ccc(C(=O)N3CCCCC3)cc2)c1C	n	n	n	n	n	n
O=C(NCCN1CCOCC1)c1cc([N+](=O)[O-])ccc1Cl	x	n	x	n	n	x
C/C=C\C=C/C(=O)Nc1cccc(C2=NOC3(C2)C[C@@H](C(N)=O)N(C(=O)/C=C/C=C\C)C3)c1 (some centres undefined)	54.3	n	n	n	n	x
c1ccc(Oc2nc3ccccc3n3cccc23)cc1	n	n	67	n	n	n
COC(=O)N(NC(=O)C(O)(c1ccccc1)c1ccccc1)c1ccccc1	n	n	60	n	n	n
O=C(O)CNC(=O)CC1S/C(=N/N=C2\CSC(=O)N2)NC1=O (centres undefined)	n	n	n	n	n	n
COC(=O)CCC(=O)OC1(C)C(=O)C=C2C=C(C3CC3)N(Cc3ccco3)C=C2C1=O (centres undefined)	n	42	n	37	n	x
O=[N+]([O-])c1ccc(-c2nc(NCc3ccccc3)c3ccccc3n2)cc1	56.3	n	n	n	n	n
CCn1cc(C(=O)O)c(=O)c2cc(F)c(N/N=C/c3ccccc3[N+](=O)[O-])cc21	55	n	62	n	n	n
Cc1ccc(-c2cc(-c3ccccc3Cl)c(C#N)c(N)n2)o1	60	n	n	n	n	n
Cc1ccc(C(=O)N2CCCC2)cc1S(=O)(=O)N1CCCCC1	x	n	x	n	n	x
CCc1nnc(NC(=O)c2sc3nc4c(cc3c2N)CCCCCC4)s1	53	n	n	n	n	n
Nc1c(C(=O)Nc2nc3ccccc3s2)sc2nc(-c3cccs3)ccc12	97	n	92	n	n	n
C[C@@H]1CC=C[C@H]2[C@H]1C(=O)N(Cc1ccccc1)[C@H]2c1cccc([N+](=O)[O-])c1	n	n	n	n	n	x
N#Cc1ccc(-c2csc(NC(=O)c3ccc(S(=O)(=O)N4CCc5ccccc5C4)cc3)n2)cc1	n	n	n	n	n	n
CNC(=O)c1c(NC(=O)c2ccc(S(=O)(=O)N3CCCc4ccccc43)cc2)sc2c1CCN(C)C2	n	n	n	n	n	x
CC1CCCCC1NC(=O)COC(=O)c1c2c(nc3ccccc13)/C(=C/c1ccco1)CC2 (centres undefined)	52	n	n	n	n	n
O=C(COC(=O)CC(c1ccccc1)c1ccccc1)Nc1cccc(F)c1	n	n	n	n	n	n
O=C(CN1C(=O)COc2ccccc21)N(Cc1ccc2c(c1)OCO2)CC1CCCO1 (centres undefined)	n	n	100	n	n	n
COc1ccc(C2=NC(=O)/C(=C\c3cc(OC)c(OC)c(OC)c3)O2)cc1	n	n	54.2	n	n	n
